LMP1 NFkB inh = Epstein-Barr LMP1 NF-kappaB reporter inhibition; 0.69% of 350,000 active; inhibition, % at 12.5 µM; AID 504558; LMP1-induced NF-kappaB luciferase reporter cells, luminescence; in the data active = inhibition above about 41%;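 also: 0% = neutral control wells and 100% = reference inhibitor control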
EWS-Fli inh = inhibitors of EWS/Fli oncoprotein transcriptional activity. A673 NR0B1-luciferase reporter, viability-normalised. 0.67% of 350,000 active. AID 651661. inhibition, % at 12.6 µM;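 active = mean inhibition of at least 50% after viability correction, with every replicate also passing that limit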;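 also: firefly luciferase signal divided by Alamar Blue viability fluorescence both relative to DMSO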
LGR2 antag = blocks bursicon-induced cAMP signaling via Drosophila LGR2; HEK293 LGR2, CRE-luciferase, bursicon-stimulated, 4 h; inhibition, % at 9.99 µM; 0.35% of 380,000 active; AID 720647;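 active = drop in luminescence signal, shown as inhibition above about 50% in the replicate tests, limit read from the data, passing the limit was not always enough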;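 also: agonist challenge used bursicon conditioned medium at about half maximal strength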
TWEAK-Fn14 inh = TWEAK-Fn14 signaling inhibition; inhibition, % at 10 µM; TWEAK-stimulated Fn14 reporter cells, luciferase luminescence, 8 h; AID 1159606; 2% of 360,000 active; in the data active = inhibition above about 50%
TROY NFkB inh = inhibitors of TROY-dependent NF-kB signaling. 0.98% of 360,000 active. Q293 LMP1-TROYcd NF-kB luciferase reporter, 4 h. inhibition, % at 10 µM;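 active = compounds whose plate-normalised and pattern-corrected inhibition of the luciferase reporter signal at the single screening dose is 50% or more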
The depositor's hits bear a star; ? = inconclusive; . = not tested or not shown. Hits are enriched below; roughly 2.6% of the tested compounds scored in any of these assays.

SMILES | LMP1 NFkB inh | EWS-Fli inh | LGR2 antag | TWEAK-Fn14 inh | TROY NFkB inh
COc1ccc(NC(=O)C2CCCN2S(=O)(=O)c2ccc(Cl)cc2)cc1 (configuration not stated) | -4 | -1 | -22 | 77* | -4
CCC(C(=O)Nc1ccc2c(c1)OCCO2)n1c(=O)[nH]c2ccccc2c1=O (configuration not stated) | 11 | . | 7 | 76* | 60*
CCOC(=O)N1C(=O)[C@@](c2ccc(Cl)cc2)(C(C)C)N1C(=O)OCC | -3 | 10 | ? | 76* | 36
Cc1cccc(S(=O)(=O)N2C[C@@H]3N[C@H](C2)C3c2ccc(-c3cccnc3)cc2)c1 (some centres not stated) | . | -3 | 6 | . | .
CCOC(=O)Nc1cc(C(=O)OCC)c(C)nc1C | -4 | . | . | 76* | .
COC(=O)[C@H]1[C@H](CO)[C@H]2Cn3c(ccc(C4=CCCC4)c3=O)[C@H]2N1C(=O)C1CCCC1 | . | 1 | -1 | . | .
O=C(C[C@@H]1CC[C@H](NC(=O)c2cccc(F)c2)[C@@H](CO)O1)NCCN1CCCC1 | . | -4 | -10 | . | .
COc1ccc(-c2cn3c4c(sc3n2)CCCC4)cc1 | 2 | . | . | 73* | 23
Cn1cnc(S(=O)(=O)N2C[C@@H](O)COC[C@@H]3O[C@H](CC(=O)NC4CCCC4)CC[C@H]32)c1 | . | 16 | -9 | . | .
COc1ccc(NC(=O)Nc2ccc3c(c2)C(=O)N([C@H](C)CO)C[C@H](C)[C@H](CN(C)C(=O)c2ccccc2)OCCCC[C@H](C)O3)cc1 | . | -4 | 10 | . | .
O=C(O)C1C2C=CC(C2)C1C(=O)Nc1ccc2c(c1)OCCO2 (configuration not stated) | 9 | . | . | 65* | 52*
Cc1[nH]c(C)c(C(=O)/C=C/c2ccc([N+](=O)[O-])cc2)c1C | -203 | 63* | . | 60* | 10
COc1ccccc1-c1cc(C(F)(F)F)nc(S(=O)(=O)CCCC(=O)NC(C)C)n1 | -4 | . | . | 39 | -5
COc1ccc(N2CCN(C(=O)CSc3ncnc4scc(-c5ccc(C)cc5)c34)CC2)cc1 | 3 | . | . | 27 | 6
O=C(/C=C\Nc1cccc(F)c1)c1ccc2c(c1)OCO2 | 18 | . | . | 81* | 3
COc1ccc(CNC(=O)C[C@H]2CC[C@H]3[C@@H](COc4ccc(NC(=O)C5CC5)cc4C(=O)N3C)O2)cc1 | . | 2 | -21 | . | .
Cc1ccc(O)c(N=CC2=C(O)c3ccccc3C2=O)c1 | -23 | . | . | -27 | 2
CC(=O)/C=C1/C(=O)Nc2ccccc21 | 7 | 28 | -22 | 9 | -13
CCCNC(=O)Nc1ccc2c(c1)C(=O)N(C)[C@@H]1CC[C@H](CC(=O)NC3CCC3)O[C@H]1CO2 | . | -4 | -15 | . | .
CCCN(CC(=O)Nc1ccccc1C)C(=O)CCl | 72* | 40 | 1 | 49 | -3
COc1ccc(CN(C)C[C@H]2OCCCC[C@H](C)Oc3ccc(NC(=O)Nc4cccc5ccccc45)cc3C(=O)N([C@@H](C)CO)C[C@H]2C)cc1 | . | 45 | 1 | . | .
CC(C)(C)c1cc[n+](C2=C([O-])c3ccccc3C(=O)/C2=N\S(=O)(=O)c2ccccc2)cc1 | . | 3 | 3 | 80* | 60*
O=C1OC2(c3ccccc31)c1ccccc1-c1ccccc12 | -4 | -53 | 2 | 33 | -11
CN(C)C(=O)c1ccc(-c2ccc3c(c2)[C@H]2[C@H](CCN2C(=O)C2CCCC2)[C@H](CO)N3C)cc1 | . | 9 | 20 | . | .
CCn1c(/C=C/Nc2ccccc2)[n+](CC)c2cc(Cl)c(Cl)cc21 | -15 | 69* | 16 | -24 | 17
SMILES | LMP1 NFkB inh | EWS-Fli inh | LGR2 antag | TWEAK-Fn14 inh | TROY NFkB inh
COc1cccc2sc(Nc3nc(-c4ccncc4)cs3)nc12 | 4 | 63* | 2 | 46 | -9
CC(C)NC(=O)N(C)C[C@H]1Oc2cc(C#C[C@@H](C)O)ccc2S(=O)(=O)N([C@H](C)CO)C[C@H]1C | . | -4 | -1 | . | .
CCn1c(NC(=O)c2ccc(C)cc2)c2ccccc2nc1=O | 79* | . | . | 5 | 8
Cc1noc(C)c1NC(=O)N(C)C[C@H]1OCCCC[C@@H](C)Oc2ccc(NS(=O)(=O)c3cccs3)cc2C(=O)N([C@@H](C)CO)C[C@@H]1C | . | -2 | -3 | . | .
Oc1ccc(CN2CCCCC2)c2cccnc12 | -2 | 45 | 12 | 1 | -16
CCCC#Cc1cnc2c(c1)C(=O)N([C@@H](C)CO)C[C@@H](C)[C@@H](CN(C)C(=O)Cc1cccnc1)O2 | . | 4 | -10 | . | .
C[C@H]1CN([C@@H](C)CO)C(=O)c2cc(NC(=O)Cn3cnnn3)ccc2O[C@@H]1CN(C)Cc1ccc(-c2ccccc2)cc1 | . | 11 | 10 | . | .
